PubChem BioAssay AID504444 (National Center for Advancing Translational Sciences (NCATS), 2011)
Where “and” joins values, the source holds several entries; their conditions need not be identical. Equal values may be shown once. The whole screen tested about 360,000 compounds, of which about 7,500 (2.1%) were called active. Not shown: some 20% with an inconclusive outcome. The entries come from a sample that favours actives as a whole. Values without a mark were called inactive. Calls follow the shape of the dose curve; as a rule, active = well fitted inhibition curve with a large enough effect; inconclusive = small, poorly fitted or top-dose-only effect, or effect the other way; inactive = flat fitted curve, though single readings scatter.

Assay: Nrf2 qHTS screen for inhibitors; also: nearly all actives have a fitted effect of over 60% in size
Conditions: A549 ARE-Fluc reporter, luciferase luminescence, 18-24 h; series mostly up to 46 µM; activity change, negative = inhibition: at the top concentration
How it was run: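 Two sequential reads on A549 ARE_Fluc cells exposed to compound for 18-24 h: a CellTiter-Fluor fluorescence read for viability, then a luciferase luminescence read for Nrf2/ARE activity.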
% is scaled to controls: 0 for no effect and ±100 for the full control effect; potency is read from the fitted curve at half-maximal effect.

In order of falling “activity change, negative = inhibition” value:
1. CN1CCN(C2(CNC(=O)COc3ccc(C(C)(C)C)cc3)CCCCC2)CC1  23.4%
2. Cc1ccc2onc(CC(=O)N3CCN(c4ccc(Cl)cc4)CC3)c2c1  23.1%
3. N#Cc1ccc(Oc2ccc(C(F)(F)F)cc2NC(=O)c2ccc(F)cc2)cc1  22.2%
4. CC(=O)c1nc2ccccc2n1Cc1ccccc1  16%
5. O=C(Nc1ccc(S(=O)(=O)N2CCC(c3nc4ccccc4s3)CC2)cc1)c1ccccc1F  15.9%
6. CCN(Cc1ccncc1)C(=O)CCc1ccccc1  14.4%
7. COc1ccc(C(CNC(=O)c2cccc(S(=O)(=O)Nc3ccc(Br)cc3)c2)N(C)C)cc1 (stereo unspecified)  12.8%
8. CN1CCN(C(=O)c2ccc(-c3ccc(Br)cc3)o2)CC1  11.3%
9. O=C(CSc1nc2ccccc2c(=O)n1CCCO)N1CCc2ccccc21  11.1%
10. COC(=O)c1ccc(CSc2nnc(NC(C)C)s2)cc1  9.82%
11. O=C(CNC(=O)c1ccc(Cl)cc1Cl)OC(C(=O)Nc1cc(C(F)(F)F)ccc1Cl)c1ccccc1 (stereo unspecified)  7.1%
12. CCN(CC)CCNC(=O)Cn1ncc2c3ccccc3n(Cc3ccccc3C)c2c1=O  6.67%
13. O=C(NCc1cccs1)C1CCN(S(=O)(=O)c2ccc3c(c2)OCCO3)CC1  6.59%
14. CC(=O)OCC(COC(C)=O)OC(C)=O  6.37%
15. N#CCCN(C(=O)COC(=O)c1ccc2c(c1)OCCO2)c1ccccc1  5.07%
16. O=C(NOCc1ccccc1)c1cccc([N+](=O)[O-])c1  5.07%
17. Oc1ccc(CN2CCN(c3ncccn3)CC2)cc1  2.2%
18. COc1ccc(C(F)(F)F)cc1NC(=O)c1sc2nc(-c3cccs3)ccc2c1N  1.83%
19. O=C(Nc1c(Br)cc2c(c1Br)Cc1cc([N+](=O)[O-])ccc1-2)C(Cl)Cl  1.16%
20. CC(C[N+](C)(C)C)OC(N)=O (stereo unspecified)  0.44%
21. CCSc1nnc(NC(=O)c2cc(=O)c3cc(C)c(C)cc3o2)s1  -0.281%
22. C=CCn1c(=O)c2ccccc2n2c(SCC(=O)N3CCCc4ccccc43)nnc12  -0.965%
23. O=C(C(Cl)Cl)N1CCN(c2ccccn2)CC1  -1.05%
24. Cc1ccc(OCC(=O)NCCCNC(=O)c2ccco2)cc1C  -1.07%
25. Cc1ccc(NC(=O)c2oc3ccccc3c2NC(=O)Cc2cccs2)cc1  -2.62%
26. CC(=O)c1ccc(NC(=O)CCc2nc(-c3ccc(C)cc3)no2)cc1  -3.05%
27. C[C@H](O)[C@@H]1C(=O)N2CCc3ccc(N4CCOCC4)cc3[C@@H]2C[C@@H]1N(C)C(=O)C(C)(C)C  -3.59%
28. Cc1ccccc1NC(=O)c1ccccc1NS(=O)(=O)c1cccc2cccnc12  -4.28%
29. Cc1ccc(S(=O)(=O)N(C)CC(=O)NCC(c2ccc(F)cc2)N2CCOCC2)cc1 (stereo unspecified)  -6.27%
30. COc1cc(C)cc(CN2CCC(Cc3ccccc3)CC2)c1O  -6.3%
31. COc1ccc(CN2C(CC(=O)Nc3cccnc3)c3ccc(C(F)(F)F)cc3S2(=O)=O)cc1 (stereo unspecified)  -7.15%
32. O=[N+]([O-])c1cccc2ncccc12  -7.71%
33. O=C(C[C@@H]1C/C=C\CCC(=O)OC[C@@H]2CCCN2C1=O)NCCO  -13.3%
34. O=C(Cc1ccc(Br)cc1)N1CCN(c2ccccn2)CC1  -16.2%
35. CC(C)c1ccc(C2CC(=O)N3CN(C4CCCCC4)CSC3=C2C#N)cc1 (stereo unspecified)  -16.3%
36. CCC(=O)Nc1nc2ccccc2n1Cc1ccccc1C  -17.9%
37. Brc1nc2ncnc(NCc3ccco3)c2[nH]1  -18.6%
38. COC(=O)c1ccccc1NC(=O)c1ccc(C#N)cc1  -19.4%
39. Cc1ccc(NC(=O)COc2ccc(/C=N\NC(=O)c3cccnc3)cc2)cc1C  -21.1%

For `Cc1ccc(C(=O)Oc2coc(CSc3nnc(NC(=O)c4cccs4)s3)cc2=O)cc1C`, the Potency was 14.6 µM (active).
For `Cc1cc(C)c(SCCc2ccncc2)c(C)c1`, the Potency was 16.4 µM (active).
With `O=C(/C=C/c1cccc(C(F)(F)F)c1)N1CCN(c2ccccn2)CC1` the Potency was 23.1 µM (active).
In the case of `O=[N+]([O-])c1ccccc1S(=O)(=O)Nc1cccc2cccnc12`, the Potency is reported as 5.8 µM (active) and 11.6 µM (active).
For `Cc1ccc(OCC(=O)NCCCNC(=O)c2cccnc2)cc1C`, the Potency was 5.17 µM (active).
In the case of `CC(=O)Nc1nc2ccccc2n1Cc1ccc(C)cc1`, the Potency is reported as 18.4 µM (active).
In the case of `N#Cc1ccc(C(=O)Nc2nc(-c3cccs3)c(C(=O)C(F)(F)F)s2)cc1`, the Potency is reported as 5.17 µM (active).
With `CC(=O)OC(C)C[N+](C)(C)C` (stereo unspecified) the Potency was 0.461 µM (active).
For `O=C(c1c(F)cccc1F)N1CCN(S(=O)(=O)c2ccc3c(c2)OCCO3)CC1`, the Potency was “inactive”.
In the case of `O=C(c1ccc2c(c1)OCCO2)C1CCN(S(=O)(=O)c2cccc(F)c2)CC1`, the Potency is reported as 14.6 µM (active).
For `Oc1c(CN2CCCC2)cc(COCc2ccccc2)c2cccnc12`, the Potency was 16.4 µM (active).
In the case of `Cn1c(SCC(=O)N2CCCc3ccccc32)nc2ccccc2c1=O`, the Potency is reported as 18.4 µM (active).
